Results from PubChem BioAssay.
Several values for one entry are separate records, joined by “and”; a condition that tells them apart may be missing. Equal entries are not always repeated. Results filed as inconclusive are left out. Activity calls are given as the source filed them.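 Rule for the calls, unless noted: active = mean z-score across replicates of 1.96 or higher in either the MELAS or the Rieske mutant cell line; inactive = the rest.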

Key:
[1] = SU-DIPG-VI glioma cell viability, MIPE4.0 library, CellTiter-Glo luminescence, qHTS (AID 1347066; cut-off not given, nearly all actives have AC50 up to about 30 µM;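 note: cells exposed to compound for 48 hours before readout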); settings: CellTiter-Glo ATP luminescence
[2] = phospholipid biosynthesis inhibitors in animal cells, primary screen, cell-based, LOPAC library, screen 4 (AID 1347384; call rule not given here); settings: phospholipid biosynthesis inhibition screen, at 10 µM
[3] = survival rescue of mitochondrial mutant cells in low glucose, primary screen, MELAS cybrids, Rieske KO mouse fibroblasts, CellTiter-Glo (AID 1508586);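 note: z relative to plate mean and SD of compound and empty wells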
[4] = biological target: NAD(+) hydrolase SARM1 (Homo sapiens) (UniProt Q6SZW1); test: SARM1 TIR NADase inhibitors, cell lysate, NAD-Glo luminescence (AID 1508614;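 active = compound whose remaining NAD level is above about 45 nM, limit read from the data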;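 note: higher remaining NAD means stronger inhibition of SARM1 NADase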); settings: SAM-TIR HEK293T lysate NADase, at 1 µM, stronger effect = higher value
[5] = biological target: Mitogen-activated protein kinase 7 (Homo sapiens) (UniProt Q13164); test: ERK5 transactivation activators in reporter cells, primary screen, cell-based, HTS (AID 1508626;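 active = luciferase signal above three times the same-plate solvent-only control wells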;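 note: luciferase driven by Gal4-ERK5 fusion binding five Gal4 sites before minimal TATA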); settings: HeLa Gal4-ERK5 transactivation, 18 h, at 5 µM, stronger effect = higher value
[6] = viability rescue of complex I mutant cybrids, primary screen, cell-based, galactose medium, ATP luminescence (AID 1645843;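 active = z-score of at least 1.8 in each of two replicates, scored against plate mean and spread of sample wells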;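 note: positive z means more ATP and so rescue of galactose-driven cybrid death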); settings: complex I mutant cybrid cells, 72 h, stronger effect = higher value
[7] = sensitizers of A549 cells to miR-34 induction, primary screen, imaging, A549 dox-inducible miR-34, nuclei and caspase counts (AID 1347080;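 active = compounds whose cell count with miR-34 switched on is under 0.7 times the count with it off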); settings: A549 miR-34 inducible, Hoechst nuclei count, 48 h
[8] = SU-DIPG-XXV glioma cell viability, MIPE5.0 library, qHTS (AID 1347068; cut-off not given, nearly all actives have IC50 up to about 30 µM)
[9] = inhibitors of Cryptococcus chitosan production, flow cytometry, Cibacron Brilliant Red staining (AID 1347148; call rule not given here;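 note: compound exposure lasted three days at 37 degrees C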); settings: Cryptococcus neoformans chitosan, stronger effect = lower value; at 10 µM unless noted
[10] = MELAS cybrid survival, CellTiter-Glo 48 h, stronger effect = higher value
[11] = Rieske KO mouse fibroblast survival, CellTiter-Glo 72 h
[12] = stronger effect = lower value, cell number ratio, induced over uninduced
[13] = measured here: relative caspase fold change +Dox/-Dox
[14] = measured here: total cells with miR-34 induction, stronger effect = lower value
[15] = measured here: total cells without miR-34 induction

Chain of NAD(+) hydrolase SARM1 (Homo sapiens) (Q6SZW1 whole entry, looked up, the tested form may be a part): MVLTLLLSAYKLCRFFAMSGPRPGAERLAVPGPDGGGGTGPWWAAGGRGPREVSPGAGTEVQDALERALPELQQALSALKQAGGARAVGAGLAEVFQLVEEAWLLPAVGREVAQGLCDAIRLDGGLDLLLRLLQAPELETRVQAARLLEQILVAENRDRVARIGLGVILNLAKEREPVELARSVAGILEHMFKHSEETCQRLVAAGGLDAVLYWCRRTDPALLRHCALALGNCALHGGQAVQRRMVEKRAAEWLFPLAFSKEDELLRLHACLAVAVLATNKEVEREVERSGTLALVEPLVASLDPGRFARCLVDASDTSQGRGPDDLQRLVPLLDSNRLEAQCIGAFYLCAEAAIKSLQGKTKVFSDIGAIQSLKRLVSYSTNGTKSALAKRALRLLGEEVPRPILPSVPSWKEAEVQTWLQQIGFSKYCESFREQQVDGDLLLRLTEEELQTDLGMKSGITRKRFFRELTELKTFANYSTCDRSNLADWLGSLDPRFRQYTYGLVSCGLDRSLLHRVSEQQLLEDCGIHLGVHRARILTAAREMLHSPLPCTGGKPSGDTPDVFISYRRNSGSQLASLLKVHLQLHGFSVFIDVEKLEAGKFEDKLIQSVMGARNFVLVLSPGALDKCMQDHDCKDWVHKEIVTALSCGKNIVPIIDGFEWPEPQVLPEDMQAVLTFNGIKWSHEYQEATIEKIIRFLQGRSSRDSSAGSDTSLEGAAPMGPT
Chain of Mitogen-activated protein kinase 7 (Homo sapiens) (Q13164 whole entry, looked up, the tested form may be a part): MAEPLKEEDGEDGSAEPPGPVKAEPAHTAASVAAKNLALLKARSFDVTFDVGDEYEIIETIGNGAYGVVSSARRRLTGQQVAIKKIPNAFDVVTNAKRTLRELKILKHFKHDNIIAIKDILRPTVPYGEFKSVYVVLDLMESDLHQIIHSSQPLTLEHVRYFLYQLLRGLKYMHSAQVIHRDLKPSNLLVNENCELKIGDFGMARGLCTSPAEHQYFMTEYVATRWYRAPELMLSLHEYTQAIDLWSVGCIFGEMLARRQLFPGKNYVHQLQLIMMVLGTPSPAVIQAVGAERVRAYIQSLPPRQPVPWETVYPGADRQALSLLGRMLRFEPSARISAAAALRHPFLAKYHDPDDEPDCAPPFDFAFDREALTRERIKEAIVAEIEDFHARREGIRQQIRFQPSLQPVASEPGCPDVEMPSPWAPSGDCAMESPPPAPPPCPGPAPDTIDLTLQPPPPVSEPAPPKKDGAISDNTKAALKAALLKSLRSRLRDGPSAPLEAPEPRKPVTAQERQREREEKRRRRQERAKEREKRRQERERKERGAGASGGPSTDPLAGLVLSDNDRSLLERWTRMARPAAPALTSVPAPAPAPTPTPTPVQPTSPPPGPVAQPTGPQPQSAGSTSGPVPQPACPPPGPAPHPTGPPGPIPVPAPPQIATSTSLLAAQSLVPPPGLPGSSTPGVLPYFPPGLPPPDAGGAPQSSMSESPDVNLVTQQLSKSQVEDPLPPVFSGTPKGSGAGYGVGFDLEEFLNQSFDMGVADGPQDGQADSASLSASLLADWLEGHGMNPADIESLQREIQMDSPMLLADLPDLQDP

SMILES	AC50 [1]	outcome [2]	z-score [3, 10]	z-score [3, 11]	remaining NAD [4]	luciferase signal [5]	z-score [6]	outcome [1]	fold change [7, 12]	fold change [7, 13]	cell count [7, 14]	cell count [7, 15]	outcome [8]	fold fluorescence [9]
COc1cc2nc(N3CCN(C(=O)C4COc5ccccc5O4)CC3)nc(N)c2cc1OC (stereo unspecified)	23.5 µM (active)	inactive	-0.637 (inactive) and 1.46 and 0.739	1.03 and 2.18 and 2.11	10 nM (inactive)	32 AU (inactive)	-0.385 (inactive) and -0.73 (inactive) and 0.525 (inactive)							
COc1ccc2c(c1)c(CC(=O)OCC(=O)O)c(C)n2C(=O)c1ccc(Cl)cc1			-0.366 (inactive) and 0.477 (inactive) and -0.419 (inactive)	0.51 and 0.248 and -0.275	10 nM (inactive)	52 AU (inactive)	0.565 (inactive)	inactive	0.914 (inactive) and 0.85 (inactive) and 0.854 (inactive)	1.04 and 0.882 and 1.4	8990 and 8100 and 8980	9840 and 9530 and 10500		
CC(C)c1nc(CN(C)C(=O)N[C@H](C(=O)N[C@@H](Cc2ccccc2)C[C@H](O)[C@H](Cc2ccccc2)NC(=O)OCc2cncs2)C(C)C)cs1			-1.48 (inactive)	0.534	10 nM (inactive)			inactive						
Cc1onc(-c2ccccc2Cl)c1C(=O)N[C@@H]1C(=O)N2[C@@H]1SC(C)(C)[C@@H]2C(=O)O			1.06 (inactive)	0.283	10 nM (inactive)	24 AU (inactive)		inactive	0.913 (inactive) and 0.866 (inactive)	1.38 and 0.839	8800 and 10900	9640 and 12500		
Nc1ccc(S(=O)(=O)Nc2ccccn2)cc1			-0.349 (inactive)	0.469	10 nM (inactive)	64 AU (inactive)		inactive	0.875 (inactive) and 0.859 (inactive)	1.07 and 2.95	9140 and 10900	10400 and 12600		
Cc1ncc([N+](=O)[O-])n1CCO			-0.252 (inactive) and -0.693 (inactive) and 0.0516 (inactive)	0.34 and -0.0287 and -0.879	10 nM (inactive)	56 AU (inactive)	1.04 (inactive) and 0.355 (inactive)	inactive						
C[C@](N)(Cc1ccc(O)c(O)c1)C(=O)O		inactive	-1.52 (inactive) and -0.0357 (inactive)	-0.276 and -0.892	10 nM (inactive)	68 AU (inactive)	-1.24 (inactive) and -0.53 (inactive) and -0.665 (inactive)	inactive					inactive	
O=C(O)c1cccnc1Nc1cccc(C(F)(F)F)c1		inactive	-0.334 (inactive) and -0.267 (inactive) and 0.0798 (inactive)	-0.307 and -0.187 and -0.378	10 nM (inactive)	60 AU (inactive)	-0.15 (inactive) and 0.22 (inactive)	inactive						3.63 [at 177.2 µM] (inactive)
